± gives the standard deviation of the averaged measurements.
Tested on: A549
Assay: relative viability (normalised to negative control = 1, bortezomib = 0) (fraction); higher = less cytotoxic
Conditions: inflammatory serum-free RHB-A with cytokines + LPS, 5 d + 24 h CellTiter-Blue
Experimental: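 A549 KRAS-mutant NSCLC cells, pre-treated 5 µM GSK126 or vehicle (DMSO), were seeded at 250 cells/well in 384-well plates in serum-free RHB-A medium with inflammatory cytokines/LPS and treated with Selleck kinase inhibitor and NCI oncology compounds at 30 or 300 nM in triplicate, refreshed at 48 h. Viability was read by CellTiter-Blue after 5 d plus 24 h and normalised per plate with cellHTS2 (mean of bortezomib positive control = 0, mean of negative control = 1).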

[1] = compound 30 nM, GSK126 pretreatment: 5 uM GSK126
[2] = compound 30 nM, GSK126 pretreatment: none (vehicle)
[3] = compound 300 nM, GSK126 pretreatment: 5 uM GSK126
[4] = compound 300 nM, GSK126 pretreatment: none (vehicle)

| Compound | relative viability [1] | relative viability [2] | relative viability [3] | relative viability [4] |
| --- | --- | --- | --- | --- |
| CN(C)c1ccc(-c2nc3ncc(Cl)c(N4CCN(CC(=O)Nc5nccs5)CC4)c3[nH]2)cc1 | 0.997 ± 0.11 | 0.983 ± 0.091 | 1.1 ± 0.097 | 1.07 ± 0.066 |
| Clc1ccc(Nc2nnc(Cc3ccncc3)c3ccccc23)cc1 [Vatalanib] | 0.822 ± 0.036 | 0.791 ± 0.044 | 0.84 ± 0.074 | 0.874 ± 0.05 |
| CO[C@H]1C[C@@H]2CC[C@@H](C)[C@@](O)(O2)C(=O)C(=O)N2CCCC[C@H]2C(=O)O[C@H]([C@H](C)C[C@@H]2CC[C@@H](O)[C@H](OC)C2)CC(=O)[C@H](C)/C=C(\C)[C@@H](O)[C@@H](OC)C(=O)[C@H](C)C[C@H](C)/C=C/C=C/C=C/1C [Sirolimus; RAPAMYCIN; Rapamycin(Sirolimus); Rapamycin] | 0.576 ± 0.08 | 0.588 ± 0.064 | 0.552 ± 0.066 | 0.558 ± 0.07 |
| Cc1c(CN2CCN(C(=O)[C@H](C)O)CC2)sc2c(N3CCOCC3)nc(-c3cnc(N)nc3)nc12 | 0.678 ± 0.048 | 0.754 ± 0.063 | 0.15 ± 0.033 | 0.172 ± 0.013 |
| CN(C)C1CCN(C(=O)c2ccc(NC(=O)Nc3ccc(-c4nc(N5CCOCC5)nc(N5CCOCC5)n4)cc3)cc2)CC1 | 0.329 ± 0.01 | 0.428 ± 0.011 | 0.0588 ± 0.0043 | 0.088 ± 0.0042 |
| COc1ccc(-c2ccc3c(N4CCOC[C@@H]4C)nc(N4CCOC[C@@H]4C)nc3n2)cc1CO | 0.392 ± 0.011 | 0.396 ± 0.016 | 0.191 ± 0.054 | 0.197 ± 0.015 |
| CO[C@H]1C[C@@H]2CC[C@@H](C)[C@@](O)(O2)C(=O)C(=O)N2CCCC[C@H]2C(=O)O[C@H]([C@H](C)C[C@@H]2CC[C@@H](OCCO)[C@H](OC)C2)CC(=O)[C@H](C)/C=C(\C)[C@@H](O)[C@@H](OC)C(=O)[C@H](C)C[C@H](C)/C=C/C=C/C=C/1C [Everolimus; Everolimus(RAD001)] | 0.647 ± 0.072 | 0.615 ± 0.033 | 0.562 ± 0.068 | 0.582 ± 0.063 |
| COc1ccc(-c2cc3c(C)nc(N)nc3n(C3CCC(OCCO)CC3)c2=O)cn1 (stereo not given) | 0.617 ± 0.071 | 0.634 ± 0.063 | 0.0912 ± 0.017 | 0.087 ± 0.014 |
| Oc1ccc(-c2nc(-c3ccc(F)cc3)c(-c3ccncc3)[nH]2)cc1 | 1.08 ± 0.13 | 0.954 ± 0.13 | 1.36 ± 0.066 | 1.17 ± 0.19 |
| CCCCCOC(=O)Nc1nc(=O)n([C@@H]2O[C@H](C)[C@@H](O)[C@H]2O)cc1F [Capecitabine] | 0.858 ± 0.12 | 0.867 ± 0.12 | 0.892 ± 0.14 | 0.965 ± 0.12 |

From the supplement of paper PMC6279402
